Bioassay records: PubChem, National Center for Advancing Translational Sciences (NCATS)
The list is not random: actives were taken first. Their share in the collection is about 17%.
HT1080 IDH1KD tx: HT-1080 IDH1 knockdown cell toxicity (counter line); hit rate 2% among 360,000; Potency, µM (doses to about 46.1 µM), without a hit: top-dose activity, negative = toxicity, actives largely listed as cytotoxic; HT-1080 IDH1 knockdown viability, ATP luminescence, 48 h;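 note: 0% = DMSO wells and -100% = cell-free medium wells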
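CellTiter-Glo luminescence after 48 h compound exposure at 37 degrees C of IDH1-knockdown HT-1080 cells in 5% FBS RPMI. %Activity scaled between DMSO wells and cell-free media wells, with curves fitted and assigned curve classes.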
TDP1 cell noCPT: qHTS for Inhibitors of human tyrosyl-DNA phosphodiesterase 1 (TDP1): qHTS in cells in absence of CPT; AID 686978, 2013; DT40 Tdp1-/- hTDP1 cells, no CPT, ATP luminescence, 48 h; Potency, µM (highest dose often 46.2 µM), inactives show at the top dose activity change, negative = growth inhibition, usual class: inhibitors; hit rate 15% among 420,000; note: % is set by controls: 0 for no effect and ±100 for the full control effect; nearly all actives have a fitted effect of over 55% in size
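Compound effects on proliferation are scored in DT40 Tdp1-/-;hTDP1 cells in the absence of CPT. ATP levels (CellTiter-Glo luminescence) are recorded after a ≥48 hr, 37 °C incubation.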
TGFb inhibitor: TGF-b pathway inhibition. HepG2 CAGA-GFP TGF-b/SMAD3 reporter, GFP fluorescence, 18 h; TGF-beta stimulated, 500 pg/mL final. Potency, µM (series often up to 46.1 µM), for inactives: at the top dose activity, negative = inhibition, actives largely listed as inhibitors. hit rate 1.2% among 410,000; note: % is set by controls: 0 for no effect and ±100 for the full control effect; nearly all actives have a fitted effect of over 65% in size
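HEPG2 CAGA-GFP reporter cells (1000/well, DMEM with 1% FBS) received compounds, then recombinant TGF-beta at 500 pg/mL final for 18 hours at 37 degrees C. Per-cell GFP summed per well was normalised to unstimulated and stimulated DMSO controls before curve fitting.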
HT1080NT lethal: kills 2HG-producing HT-1080-NT fibrosarcoma cells | HT-1080-NT fibrosarcoma viability, CellTiter-Glo ATP luminescence, 48 h | Potency, µM (titrated, usually from 46.1 µM), inactives show top-dose activity, negative = less viability, hits mostly cytotoxic | hit rate 1.6% among 360,000;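 note: NT is the 2HG producing partner of a matched IDH1 knockdown line; 0% = DMSO-treated cells and -100% = media-only wells without cells; nearly all actives have a fitted effect of over 55% in size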
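Read-out is CellTiter-Glo luminescence after 10 minutes at room temperature, following 48 hours' compound treatment of HT-1080-NT cells (750 cells/well, RPMI, 5% FBS, 37 degrees C).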
DT40 TDP1 CPT: growth inhibition of DT40 Tdp1-/-;hTDP1 cells with camptothecin (screen for TDP1 inhibitors). Potency, µM (top dose mostly 46.2 µM), for the others: at the top dose activity change, negative = growth inhibition, most hits filed as inhibitors. AID 686979. hit rate 12% among 420,000. chicken DT40 Tdp1-/-;hTDP1 cells + 20 nM CPT, ATP luminescence, 48 h; note: % is set by controls: 0 for no effect and ±100 for the full control effect; nearly all actives have a fitted effect of over 55% in size
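Cell growth measured by CellTiter-Glo luminescence after a minimum 48 h, 37 C compound exposure with 20 nM CPT in Tdp1-knockout DT40 cells stably expressing hTDP1, seeded 400/well; qHTS titration format.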
HepG2 viability: HepG2 cytotoxicity, counter-screen for TGF-b inhibitors. HepG2 CAGA-GFP viability, ATP luminescence, 18 h. Potency, µM (series often up to 46.1 µM), for inactives: top-dose activity change, negative = cytotoxicity, hits mostly cytotoxic. hit rate 0.76% among 410,000
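CellTiter-Glo luminescence gave cytotoxicity after 18 hours at 37 degrees C. The cells were HepG2 CAGA-GFP in 1% FBS DMEM, stimulated with 500 pg/mL TGF-beta after compound addition. %Activity was normalised to no-cell wells (complete cell-killing) and DMSO (no toxicity), and curves were fitted and classified.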
* marks the source's active call; other numbers are inactive results; ? = inconclusive; nt = not tested or not shown. Calls come from the whole dose curve; as a rule, active = well fitted curve in the direction sought with a large enough effect; inconclusive = small, poorly fitted or top-dose-only effect, or another doubt; inactive = no such curve, though single readings can be large; an effect the other way counts as inactive or inconclusive. Potency is the fitted concentration of half-maximal effect.

SMILES | HT1080 IDH1KD tx | TDP1 cell noCPT | TGFb inhibitor | HT1080NT lethal | DT40 TDP1 CPT | HepG2 viability
COC(=O)C(C)(C(=O)OC)c1ccccc1[N+](=O)[O-] | 7% | -8% | 1% | 9% | 1% | 3%
CCOC(=O)c1c(C)[nH]c(C)c1S(=O)(=O)NCCN1CCN(c2cc(Cl)ccc2C)CC1 | ? | 13µM* | 11µM* | ? | ? | -115%
Clc1cccc(-c2nc3ccccn3c2Nc2ccc3c(c2)OCCO3)c1 | nt | 8.2µM* | ? | nt | ? | -18%
CCOC(=O)c1ccc(S(=O)(=O)N2CCN(C(=O)C3CSC4(C)CCC(=O)N34)CC2)cc1 (configuration not stated) | -8% | ? | -3% | -1% | -28% | -25%
Cc1cccc(OCC(O)CN2CCNCC2)c1 (configuration not stated) | 19% | 9% | 9% | 20% | -22% | 3%
COc1ccccc1-c1cc(C(=O)N/N=C/c2sccc2C)c2ccccc2n1 | -19% | 1µM* | -14% | -21% | 6.5µM* | -8%
O=C(Nc1ncc([N+](=O)[O-])s1)c1ccc2c(c1)OCO2 | 16µM* | 18µM* | ? | 15µM* | ? | -64%
N#CCCn1cc(/C=N/NC(N)=S)c(-c2ccc(-c3ccccc3)cc2)n1 | -29% | 4.1µM* | ? | ? | ? | -21%
CCn1c(CNc2ccccc2Cl)nnc1SCCN1CCCCC1 | -6% | 16µM* | 6% | -1% | 18µM* | -23%
Nc1sc2c(c1C(=O)NCCc1ccccc1)CCCC2 | 3% | 15µM* | nt | 5% | ? | nt
CCN(CC)CCNc1nc2c(c(=O)[nH]c(=O)n2C)n1CC(O)COc1ccc(Cl)cc1Cl (configuration not stated) | -2% | -18% | -15% | -5% | -7% | -11%
c1ccc(CC2CCN(C(c3cccs3)c3nnnn3C3CCCC3)CC2)cc1 (configuration not stated) | 3% | ? | -2% | 0% | ? | -17%
O=C(c1ccc2c(c1)N(Cc1ccccc1)C(=O)c1ccccc1S2(=O)=O)N1CCN(Cc2ccccc2)CC1 | nt | 7.3µM* | nt | nt | 10µM* | -23%
O=C(Nc1nc2ccc(C(=O)N3CCCCC3)cc2s1)C1CCCCC1 | ? | 4.1µM* | 3% | ? | 2.6µM* | -2%
CC1CCC(C(C)C)C(OC(=O)CSc2nnc(N)s2)C1 (configuration not stated) | 1% | -29% | 3% | -1% | ? | 5%
COc1ccccc1CN1CCN(C2CCN(C(=O)NC(C)C)CC2)C(=O)C1=O | nt | 0% | 2% | nt | -11% | -5%
CCOC(=O)[C@]12CCCC=C1N(Cc1ccc(Cl)cc1Cl)C(=O)[C@H](CC(=O)N1CCSCC1)C2 | 5% | -25% | nt | 19% | -3% | nt
COc1cccc(N2CCN(c3ccc(N4C(=O)CCC4=O)cc3[N+](=O)[O-])CC2)c1 | 8% | ? | -18% | 4% | -23% | -12%
C[C@@H](N)CCCP(=O)(O)O | nt | -20% | nt | nt | -22% | nt
O=c1c2sc3ccccc3c2n(Cc2ccccc2)c(=O)n1Cc1ccccc1 | nt | -22% | -2% | nt | -2% | -2%
COc1ccc(OC)c(-n2c(-c3ccc(S(C)(=O)=O)cc3)cc(C=O)c2C)c1 | -27% | -6% | 0% | -18% | -27% | -33%
Cn1c(NC(=S)Nc2ccccc2)nc2ccccc21 | -10% | 1.6µM* | 0% | 0% | 1.6µM* | -6%
O=C(NC(=S)N1CCN(c2ccc(F)cc2)CC1)c1ccccc1 | -3% | 21µM* | -24% | -16% | ? | -26%
COc1ccc(-c2csc(NC(=O)CS(=O)(=O)c3ccc(F)cc3)n2)cc1OC | 0% | ? | 13% | 0% | ? | -49%
CC(=O)C1=C(C)NC(SCC(=O)c2ccccc2)=C(C#N)C1CC(C)C (configuration not stated) | -7% | 16µM* | -7% | -6% | ? | 3%
SMILES | HT1080 IDH1KD tx | TDP1 cell noCPT | TGFb inhibitor | HT1080NT lethal | DT40 TDP1 CPT | HepG2 viability
CC(=O)c1ccc(Nc2nc(CN)cs2)cc1 | 5% | ? | -1% | 7% | ? | -22%
Cc1ccc(N=Cc2ccc[nH]2)c(O)c1 | -27% | ? | -19% | -17% | 21µM* | -12%
N#Cc1c(NC(=S)NC(=O)c2ccccc2)sc2c1CCCCC2 | nt | ? | -11% | nt | ? | -44%
CCc1nnc(NC(=O)CSc2nc3c(c(=O)n2CC)SC(C)C3)s1 (configuration not stated) | 8% | 12µM* | 2% | 14% | 18µM* | -15%
CCOc1ccc(-n2c(-c3ccc(Cl)cc3)c[n+]3c2SCC3)cc1 | 23µM* | 2.1µM* | 0% | -10% | 1.8µM* | -28%
CC(=O)Nc1ccc(NC(=O)COc2cc(O)c3c(c2)OC(C)(C)CC3=O)cc1 | -2% | ? | 4% | -1% | ? | -18%
COc1cc2c(cc1OC)-c1cc(Nc3ccccc3C)nc(=O)n1CC2 | -5% | -7% | 5% | -2% | -6% | -6%
S=c1nc(Cc2ccc(Cl)cc2)[nH]c2ccccc12 | -6% | ? | -16% | -15% | -29% | -18%
COc1ccccc1CNC(=O)CCc1c(C)nc2c(c(C)nn2-c2ccc(C)c(C)c2)c1C | nt | -3% | 1% | nt | 7% | -15%
COc1ccc2[nH]c(=O)c(CN(Cc3cccs3)S(=O)(=O)c3cccc4nsnc34)cc2c1 | 7% | 10µM* | -8% | -1% | -112% | 1%
COC(=O)[C@@]1(Cc2ccc(F)cc2)[C@H]2c3cc(C(=O)N(C)C)n(CC4CC4)c3C[C@H]2CN1C(=O)c1ccccc1 | -28% | 18µM* | nt | ? | ? | nt
Cc1ccc(S(=O)(=O)N2CCN(C(=O)COC(=O)c3nc(Cl)ccc3Cl)CC2)c(C)c1 | 0% | 0% | 15% | 5% | 9% | -9%
CCCCc1c(Cc2cccc(F)c2)ncn1CCc1ccccc1OC | ? | 13µM* | nt | 16µM* | ? | nt
COc1ccc(N2CCN(C(=O)c3ccc4c(=O)n(CCc5ccc(OC)c(OC)c5)c(=O)[nH]c4c3)CC2)cc1 | -9% | 16µM* | -5% | -5% | 15µM* | 5%
CC(=O)Oc1ccccc1Cn1c(C)c(C(=O)N(C)Cc2ccc(F)cc2)sc1=O | -18% | ? | ? | 2% | ? | -2%
